# Source: the supplement of paper PMC6555819
# Key:
# Experiment in all cases: PBM binding z-score (relative to random genomic background probes); higher = stronger binding; sequences stand for … in GC…GCGATTGACAGCGTAGAATGAAGG
# [1] = tested on: FXR:RXRa (NR concentration 270 nM, RXRa partner concentration 90 nM)
# How it was run: (§1)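 Binding z-scores take random background probes as their reference. They come from custom Agilent 4×180K protein-binding microarrays incubated 1 h with ligand-free nuclear receptor dimers, with antibodies against each partner (one per run) detecting binding. Scanned fluorescence was regression-normalized.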
# [2] = tested on: LXRa:RXRa (NR concentration 270 nM, RXRa partner concentration 90 nM)
# How it was run: as §1
# [3] = tested on: LXRa homodimer (NR concentration 270 nM)
# How it was run: as §1
# [4] = tested on: LXRb:RXRa (NR concentration 270 nM, RXRa partner concentration 90 nM)
# How it was run: as §1
# [5] = tested on: LXRb homodimer (NR concentration 270 nM)
# How it was run: as §1
# [6] = tested on: PPARa:RXRa (NR concentration 270 nM, RXRa partner concentration 90 nM)
# How it was run: as §1
# [7] = tested on: PPARg:RXRa (NR concentration 180 nM, RXRa partner concentration 90 nM)
# How it was run: as §1
# [8] = tested on: PPARg:RXRa 270nM:90nM, anti-RXR (NR concentration 270 nM, RXRa partner concentration 90 nM)
# How it was run: as §1
# [9] = tested on: PPARg:RXRa 30nM:10nM, anti-RXR (NR concentration 30 nM, RXRa partner concentration 10 nM)
# How it was run: as §1
# [10] = tested on: PPARg:RXRa 90nM:30nM, anti-RXR (NR concentration 90 nM, RXRa partner concentration 30 nM)
# How it was run: as §1
# [11] = tested on: PPARg:RXRa DBDmut IVT, anti-RXR (DBD mutation: RXRa K156A/R161A, NR concentration 270 nM, RXRa partner concentration 90 nM)
# How it was run: as §1
# [12] = tested on: PPARg:RXRa IVT, anti-PPARg (NR concentration 270 nM, RXRa partner concentration 90 nM)
# How it was run: as §1
# [13] = tested on: PPARg DBDmut:RXRa IVT, anti-PPARg (DBD mutation: PPARg1 K132A/R137A, NR concentration 270 nM, RXRa partner concentration 90 nM)
# How it was run: as §1
# [14] = tested on: PPARg DBDmut IVT, anti-PPARg (DBD mutation: PPARg1 K132A/R137A, NR concentration 270 nM)
# How it was run: as §1
# [15] = tested on: PPARg homodimer (NR concentration 180 nM)
# How it was run: as §1
# [16] = tested on: PXR:RXRa (NR concentration 270 nM, RXRa partner concentration 90 nM)
# How it was run: as §1
# [17] = tested on: PXR homodimer (NR concentration 270 nM)
# How it was run: as §1
# [18] = tested on: RARa:RXR (NR concentration 270 nM, RXRa partner concentration 90 nM)
# How it was run: as §1
# [19] = tested on: RARa homodimer (NR concentration 270 nM)
# How it was run: as §1
# [20] = tested on: RARb:RXRa (NR concentration 270 nM, RXRa partner concentration 90 nM)
# How it was run: as §1
Sequence,PBM binding z-score [1],PBM binding z-score [2],PBM binding z-score [3],PBM binding z-score [4],PBM binding z-score [5],PBM binding z-score [6],PBM binding z-score [7],PBM binding z-score [8],PBM binding z-score [9],PBM binding z-score [10],PBM binding z-score [11],PBM binding z-score [12],PBM binding z-score [13],PBM binding z-score [14],PBM binding z-score [15],PBM binding z-score [16],PBM binding z-score [17],PBM binding z-score [18],PBM binding z-score [19],PBM binding z-score [20]
GATAGAGGGTCAGCTAGAGGCCAGAGTATGGAAA,3.79,2.41,-0.113,2.02,-0.604,3.92,2.36,2.57,0.476,1.54,1.62,2.24,-0.25,-0.22,1.64,2.44,-0.0848,3.7,0.224,3.85
TCGAGAAGGTTAGGGGCATTCAGAATGGCGTCGA,0.95,0.839,-0.359,1.38,-0.293,1.83,0.297,1.19,2.23,1.43,1.15,0.162,-1.01,-0.967,0.818,0.866,-0.0334,0.991,0.387,2.02
TGAATGAGGTTAAAAATCAGGGAACGTGGCGTCG,1.83,1.78,-0.491,1.1,0.545,2.87,1.72,2.33,1.16,1.77,1.43,1.8,0.361,0.195,-0.0328,0.848,-0.0817,1.45,-0.472,1.32
TCTTGTAGATCAATAGTGGTTAAGAAAGTGCGCT,0.499,0.37,-0.000472,0.00968,0.297,0.451,-0.385,1.4,2.83,2.06,1.98,0.303,0.28,1.33,0.545,0.46,0.364,0.481,0.947,0.0691
ATCTCTAGGTAAGGCTCAGTTCAGTGAAGAACGC,0.198,0.107,0.412,0.0703,0.35,0.125,0.0741,0.513,0.188,0.48,1.94,1.3,0.628,1.33,0.996,0.855,1.22,0.496,0.033,0.228
TGAATGAGGTTAAAGAACAGGGAACGTGGCGTCG,2.39,1.98,-0.259,1.32,0.39,3.38,2.53,3.32,1.51,3.04,1.89,2.33,0.69,0.463,0.725,1.13,0.0217,1.52,0.262,1.95
CGAACTAGGTCATTGGCAGGACAGTGAATAGTAA,4.29,2.62,0.219,1.66,-0.306,4.73,7.68,6.26,3.37,5.72,8.14,8.31,3.04,0.566,1.51,1.61,-0.0888,2.11,0.516,3.71
GGAACGAGGACAAGTTGATAGCAGAGTTTGATGG,0.526,-0.33,-0.0892,-0.534,-0.685,0.0298,0.641,-0.0478,-0.0459,-0.0367,0.934,0.446,-0.104,-0.565,-0.282,0.0933,0.0308,0.108,-0.522,1.32
ACAGACAGGTGAGTGAAGGTAACTTAGCTGGACG,0.0414,0.0601,-0.497,-0.508,-0.62,-0.0817,0.693,-0.15,-0.0448,-0.0872,0.507,0.549,-0.0823,-0.397,0.206,-0.213,-0.19,0.132,-0.0854,0.486
CGAACTAGGTCGGAACAGGACAGTGAAGGATGAT,-0.0248,-0.452,-0.434,-0.642,-1,0.71,1.23,0.719,0.0935,0.234,4.12,3.56,0.508,-0.428,-0.2,-0.28,-0.583,0.314,-0.0866,0.543
CCGAGTGGGGCAGAAAGGTTACCATACCATCCGG,0.579,0.723,0.104,0.959,-0.975,2.23,1.76,2.79,0.657,2.3,1.16,1.76,-1.17,-1.29,0.799,1.05,0.126,1.5,-0.131,1.63
TAGTCTAGGTCATGGGCCAGTATACCACGCGAAC,4.42,3.68,1.27,2.58,1.74,4.88,7.25,6.37,3.68,6,5.8,6.96,3.12,2.31,2.49,1.57,0.209,2.78,0.751,3.95
ATCTCTAGGTAAAAATTCAGTGAATCCCGAGGAT,0.0972,-0.215,-0.0718,-0.277,0.956,0.272,0.62,1.34,0.671,1.1,1.24,1.17,1.27,1.13,0.243,-0.0506,-0.317,-0.0791,0.766,0.165
GCTTGTAGATCAAGGGTAAGAAAGACTAAGCTAA,-0.663,-0.469,-0.732,-0.394,-0.8,1.24,2.55,4.2,1.91,4.14,1.15,1.03,-0.364,-0.778,0.0991,-0.426,-0.45,-0.346,-0.786,-0.0761
